# In ChEMBL document CHEMBL3433997, “St. Jude Leishmania screening dataset” (2016):
# Assays:
# Format in all cases: functional
# [1] = target: Solute carrier family 2, facilitated glucose transporter member 1 (Homo sapiens) (UniProt P11166); test: ST_JUDE_LEISH: Cytotoxicity at 2uM final concentration against transgenic Leishmania Mexicana promastigotes LmGLUT1 that are glucose transport deficient and complemented with the human glucose transporter GLUT1. Activity is measured by DNA content using SYBR green in vitro
# Chain of Solute carrier family 2, facilitated glucose transporter member 1 (Homo sapiens) (P11166 whole entry): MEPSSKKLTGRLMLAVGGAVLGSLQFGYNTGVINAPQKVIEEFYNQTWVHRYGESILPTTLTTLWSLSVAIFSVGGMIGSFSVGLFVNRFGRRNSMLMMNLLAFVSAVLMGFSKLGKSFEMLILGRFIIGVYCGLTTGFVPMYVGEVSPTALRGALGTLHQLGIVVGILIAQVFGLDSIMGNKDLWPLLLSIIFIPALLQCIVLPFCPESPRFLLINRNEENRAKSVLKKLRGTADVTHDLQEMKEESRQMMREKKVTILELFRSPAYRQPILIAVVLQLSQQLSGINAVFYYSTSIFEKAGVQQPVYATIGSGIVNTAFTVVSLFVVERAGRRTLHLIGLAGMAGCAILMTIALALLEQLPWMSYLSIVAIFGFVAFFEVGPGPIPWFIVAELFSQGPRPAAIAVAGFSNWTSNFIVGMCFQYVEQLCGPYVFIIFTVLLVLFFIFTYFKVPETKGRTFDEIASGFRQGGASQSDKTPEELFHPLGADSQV
# [2] = target: Hexose transporter 1 (Plasmodium falciparum) (UniProt O97467); test: ST_JUDE_LEISH: Cytotoxicity at 2uM final concentration against transgenic Leishmania Mexicana promastigotes LmPfHT that are glucose transport deficient and complemented with the Plasmodium falciparum hexose transporter. Activity is measured by DNA content using SYBR green in vitro
# [3] = target: Glucose transporter (Leishmania mexicana) (UniProt O61059); test: ST_JUDE_LEISH: Cytotoxicity at 2uM final concentration against transgenic Leishmania Mexicana promastigotes LmGT2 that are glucose transport deficient and complemented with the L. Mexicana glucose transporter 2. Activity is measured by DNA content using SYBR green in vitro
SMILES,inhibition [1] [%],inhibition [2] [%],inhibition [3] [%]
CC(C)C(C)(C#N)NC(=O)CSc1nc2ccc([N+](=O)[O-])cc2s1 (stereo not drawn),-0.35,0.01,-1.55
COc1ccc2nccc([C@@H](O)CN3CCC(NC/C=C/c4cccnc4)CC3)c2c1,1.71,2.98,2.59
O=C(C=Cc1ccc(Cl)c(Cl)c1)NCCCCCN1CCCC(CCCNC(=O)/C=C/c2ccccc2)C1 (stereo not drawn),3.2,3.05,3.82
CC1CN(Cc2ccc(C#N)cc2)CCN1c1ccc(NC(=O)c2cccs2)cc1 (stereo not drawn),8.47,8.63,8.98
N#Cc1ccc(N/C(=N\c2ccc(-c3ccccc3)cc2)NCc2cccnc2)c(O)c1,6.14,1.66,5.44
Oc1ccc2[nH]c(-c3cccs3)nc2c1CN1CCC(O)(c2ccccc2)CC1,10.6,5.23,9.03
